Rows were chosen to be rich in hits. Some 3.9% of all compounds tested hit in one or more screens of this group.
Platelet DG rel: inhibitors of platelet dense granule secretion, primary screen, cell-based, MLPCN, human platelets; human platelet-rich plasma, SFLLRN dense granule ATP release, luminescence; inhibition, %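 (compounds screened at 7.5 µM in platelet-rich plasma)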; 0.22% of 300,000 active; AID 1663, 2009;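 active = mean replicate score, as percent of positive control, at or above 50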
TPT1 inh: Candida albicans TPT1 enzyme inhibitors, primary screen, biochemical, fluorescence polarization; tRNA 2'-phosphotransferase TPT1 (Candida albicans SC5314); recombinant caTPT1, FP RNA substrate dephosphorylation; inhibition, % at 5 µM; 0.81% of 300,000 active; AID 1962, 2009;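 active = inhibition above the mean of all tested compounds plus 3 SD, set per screening campaign, cut at about 24% in these data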;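 also: plate controls were DMSO alone for no effect and ferristatin control at 100 nM for full effect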
PHOSPHO1 inh: PubChem AID 1565; Phosphoethanolamine/phosphocholine phosphatase (Homo sapiens), Q8TCT1; 1.1% of 290,000 active; inhibition, % at 13.3 µM; recombinant PHOSPHO1, absorbance phosphatase assay; in the data active = inhibition above about 60%
WT yeast gro inh: growth inhibition of WT strain, primary screen, mitochondrial fusion inhibitor project, WT and mutant strains, chemical genetic; mitochondrial fusion phenotypic screen; inhibition, % at 10 µM; 2.1% of 190,000 active; AID 1362, 2008; in the data active = inhibition above about 58%; tested in S. cerevisiae
Rtt109 HAT inh: inhibitors of C. albicans Rtt109/Vps75 HAT, primary screen, biochemical, ThioGlo CoA-SH fluorescence, plate reader; Histone acetyltransferase RTT109 (Candida albicans (strain SC5314 / ATCC MYA-2876)), …; AID 540336, 2011; inhibition, % at 34.9 µM; purified Rtt109/Vps75, 4 h; 0.16% of 330,000 active;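 active = inhibition of at least 50% in every replicate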
Target sequence (Q5AAJ8 whole entry, looked up): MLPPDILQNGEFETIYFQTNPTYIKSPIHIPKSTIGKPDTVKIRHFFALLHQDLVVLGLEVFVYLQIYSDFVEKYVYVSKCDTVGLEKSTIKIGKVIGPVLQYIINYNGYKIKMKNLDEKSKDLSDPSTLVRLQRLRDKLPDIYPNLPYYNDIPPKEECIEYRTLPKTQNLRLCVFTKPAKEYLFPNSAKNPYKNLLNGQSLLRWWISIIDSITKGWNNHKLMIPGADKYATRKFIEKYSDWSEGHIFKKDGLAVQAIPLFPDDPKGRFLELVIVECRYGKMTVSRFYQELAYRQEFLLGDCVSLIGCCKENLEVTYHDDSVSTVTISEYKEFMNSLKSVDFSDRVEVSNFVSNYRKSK
SKKanGAS inh: S. pyogenes SKKanGAS growth inhibitors in kanamycin, primary screen, streptokinase expression inhibitor project, SKKanGAS strain, BacTiter-Glo luminescence; inhibition, % at 7.5 µM; AID 1662, 2009; 6 h; 1.3% of 300,000 active;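 active = mean replicate score, as percent of positive control median, at least 50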;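 also: strain carries kanamycin resistance gene driven by streptokinase promoter and grows in 40 µg/ml kanamycin; loss of luminescence reflects streptokinase promoter inhibition or plain growth inhibition; 0% = median of DMSO wells and 100% = positive control at its reference dose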
Active calls of the source: *; x = not tested or not shown.

SMILES	Platelet DG rel	TPT1 inh	PHOSPHO1 inh	WT yeast gro inh	Rtt109 HAT inh	SKKanGAS inh
CCCCN1C(=S)NC[C@@H]1Cc1cccc2ccccc12	2	0	25	x	-19	1
Cc1cccc(/C=C2\Sc3ccc(C(=O)N4CCC(C)CC4)cc3N(C)C2=O)c1	1	-2	19	x	-8	76*
Nc1ncnc(Nc2ccccn2)c1[N+](=O)[O-]	-2	1	30	2	24	-7
O=c1cc(O)n(-c2ccc(Cl)cc2)c(=S)[nH]1	0	12	82*	8	7	3
Nc1nc(SCC(=O)Nc2ccc(C(F)(F)F)cc2)[nH]c(=O)c1NC(=O)c1ccc(F)c(F)c1	25	-1	17	x	-7	4
CN(C(=O)c1ccc(NC(=O)Cc2ccc(NC(=O)C3CCCN(C(=O)C4CC4)C3)cc2)cc1)C1CCCC1 (centres undefined)	x	x	x	x	0	x
C=C(C)COc1ccc(-c2ncnc(C(F)(F)F)c2-c2ccc(OC)cc2)c(O)c1	-1	2	-3	x	0	20
CC(C)(C)c1cc(CCC(=O)NCC2CCCO2)cc(C(C)(C)C)c1O (centres undefined)	-1	0	25	x	4	2
CCOc1ccc(NC(=S)Nc2cccc3cnccc23)cc1	9	2	-1	58*	5	-2
Cc1ccc(C(=O)ONc2ccc(N=O)cc2)cc1	59*	-10	-11	14	-11	-4
COc1cc(NC(=O)c2cc(-c3ccc4c(c3)OCO4)on2)cc(OC)c1OC	-34	-3	24	x	4	-2
Clc1ccc(C2C3=C(Nc4ncnn42)c2ccccc2CC3)cc1 (centres undefined)	-3	-6	-3	-1	x	70*
COc1ccc2nc(Nc3ccc4c(c3)OCO4)sc2c1	3	-1	-13	-10	-1	-9
CC(C)c1ccc(-n2nnnc2SCC(=O)NC2CC2)cc1	x	x	x	x	-1	x
Cc1cccc(CSCCNC(=O)Nc2ccccc2)c1	16	-2	-4	25	2	-5
O=C(O)CCCC(=O)Nc1ccccc1SCCS(=O)(=O)c1ccc(Cl)cc1	3	x	34	x	0	2
O=C1CC(SC(=Nc2ccccc2)Nc2ccccc2)C(=O)N1c1ccc(Cl)c(Cl)c1 (centres undefined)	-1	2	19	62*	-9	72*
COc1ccc(NC(=O)CN(C)C(=O)/C=C/c2cn(-c3ccccc3)nc2-c2ccc(F)cc2)cc1	1	0	x	x	x	63*
CCC(=O)NC(c1cccs1)c1cc(Cl)c2cccnc2c1O (centres undefined)	-2	-3	3	-5	-2	66*
Oc1ccc(C(c2nnnn2C2CCCC2)N2CCc3ccccc3C2)cc1 (centres undefined)	1	0	84*	25	-3	1
NC(=O)c1ccc(NC(=O)C2CCCO2)cc1 (centres undefined)	3	5	26	9	5	-1
CSc1ncc(C(=O)Nc2cc(C)ccc2C)c(C)n1	0	x	38	x	-1	5
CCOC(=O)C1=C(C)NC(C)=C(C(=O)OC)C1c1cccc(Cl)c1Cl (centres undefined)	-1	0	4	64*	9	-8
COc1cc(/C=N/Nc2nc(Nc3ccccc3)nc(-n3nc(C)cc3C)n2)cc(OC)c1OC	17	1	-1	2	7	75*
C/C(=N\Nc1ccc(Cl)cc1)c1ccccn1	2	2	94*	53	3	-3
SMILES	Platelet DG rel	TPT1 inh	PHOSPHO1 inh	WT yeast gro inh	Rtt109 HAT inh	SKKanGAS inh
COC(=O)C1N2C(=O)[C@@H](NC(=O)COc3ccccc3)[C@H]2SC1(C)C (some centres undefined)	-4	3	x	x	-1	96*
N#CC1=C2N=C(N)c3c(sc4c3CCCCC4)N2C2=C(C(=O)CCC2)C1c1ccccc1 (centres undefined)	6	15	70*	-9	10	13
COc1ccccc1C(=O)N(Cc1ccc(Cl)cc1)C1CCS(=O)(=O)C1 (centres undefined)	7	0	37	x	1	-3
COc1ccccc1N1CCN(C(=O)c2ccc3c(=O)n(Cc4ccco4)c(=S)[nH]c3c2)CC1	5	2	82*	28	6	22
Nc1cc(-c2ccc(OC(F)(F)F)cc2)nn1-c1ccc(Cl)c(Cl)c1	-5	1	29	x	x	67*
N#CC1C(=N)Cc2ccccc2-c2ccccc21 (centres undefined)	x	x	x	x	-3	x
COc1ccn(C2CCCCO2)c(=O)n1 (centres undefined)	x	x	x	x	-13	x
N#Cc1c(N)sc(=S)c2c1CCCC2	-1	-68	99*	3	-2	0
CC1CCCC(NC(=O)CN2CCN(S(=O)(=O)c3ccc(Br)s3)CC2)C1C (centres undefined)	x	x	x	x	5	x
CC1CC(C)CN(C(=O)c2cc3cc(Br)cc(Br)c3o2)C1 (centres undefined)	-8	-5	6	78*	4	43
O=C(NCCC(=O)N(Cc1ccco1)Cc1cccs1)c1ccc(Br)cc1	x	x	x	x	1	x
Clc1ccc(N2N=C(c3cccs3)CC2c2ccco2)cc1 (centres undefined)	10	-1	41	5	-21	-3
CC(Sc1nc2cc([N+](=O)[O-])ccc2n1-c1cccc(C(F)(F)F)c1)C(=O)NC(N)=O (centres undefined)	-5	-2	-7	-11	-7	51*
O=C(CN(CCc1ccccc1)C(=O)c1csnn1)NCc1ccc(F)cc1	-3	-2	2	x	-7	0
Oc1ccccc1C1CC(c2cccs2)=NC(c2ccc(Cl)cc2)N1 (centres undefined)	-7	-5	18	73*	-2	13
CCN(CC)S(=O)(=O)c1cc(NC(=O)c2cccc(N3C(=O)CCC3=O)c2)ccc1Cl	5	-2	x	x	0	-3
COc1ccc(CCNC(=O)COc2ccc(S(=O)(=O)NC3CCCCC3)cc2Cl)cc1	-15	-1	63*	-17	9	-4
CCOC(=O)CN1NC2(CCC(C)CC2)NC1=S (centres undefined)	0	-5	95*	-4	-13	7

Compound activity deposited in PubChem by several laboratories.
